Experimental data taken from PubChem BioAssay (NCI).
This is part of a sample that, as a whole, favours compounds with a hit. Of some 83,000 tested, about 20% had one in any assay.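 Growth was measured after 48 h exposure to one concentration of compound in 96-well plates. Values under 10 count as active.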 Calls of active or inactive are those of the source.

Experiments:
Test in all cases: NCI-60 one-dose screen, 48 h (100 = growth as untreated, 0 = no growth, -100 = all killed)
SK-MEL-2 melanoma = system: SK-MEL-2 melanoma
EKVX NSCLC = system: EKVX NSCLC
SN12C renal = system: SN12C renal
UO-31 renal = system: UO-31 renal
TK-10 renal = system: TK-10 renal
ACHN renal = system: ACHN renal
CAKI-1 renal = system: CAKI-1 renal
A498 renal = system: A498 renal
CCRF-CEM leukemia = system: CCRF-CEM leukemia
MOLT-4 leukemia = settings: 10 µM unless noted

Measured: growth

Cc1ccc(C(=O)Nc2cccc(C(=O)NC(=S)Nc3ccc(S(N)(=O)=O)cc3)c2)cc1
inactive: SK-MEL-2 melanoma; 10 µM unless noted 82.7% | EKVX NSCLC; 10 µM unless noted 88.2% | SN12C renal; 10 µM unless noted 76.8% | UO-31 renal; 10 µM unless noted 69.4% | TK-10 renal; 10 µM unless noted 104% | ACHN renal; 10 µM unless noted 69.3% | CAKI-1 renal; 10 µM unless noted 49.5% | A498 renal; 10 µM unless noted 109% | CCRF-CEM leukemia; 10 µM unless noted 84.5% | MOLT-4 leukemia 59.2%

Oc1ccc(F)c(Nc2nc(SCCN3CCOCC3)nc3c2cnn3CC(Cl)c2ccc(Br)cc2)c1 (stereo not drawn)
inactive: SK-MEL-2 melanoma; 10 µM unless noted 33.5% | EKVX NSCLC; 10 µM unless noted 30% | SN12C renal; 10 µM unless noted 32.3% | UO-31 renal; 10 µM unless noted 16.9% | TK-10 renal; 10 µM unless noted 68.6% | ACHN renal; 10 µM unless noted 16.5% | CAKI-1 renal; 10 µM unless noted 24% | A498 renal; 10 µM unless noted 63.1%
active: CCRF-CEM leukemia; 10 µM unless noted -3.71% | MOLT-4 leukemia 6.17%

O=C(Nc1nc2ccc([N+](=O)[O-])cc2s1)Nc1ccc(Cl)cc1Cl
inactive: SK-MEL-2 melanoma; 10 µM unless noted 65% | EKVX NSCLC; 10 µM unless noted 40.7% | SN12C renal; 10 µM unless noted 29.4% | UO-31 renal; 10 µM unless noted 59.8% | TK-10 renal; 10 µM unless noted 40.9% | ACHN renal; 10 µM unless noted 37.3% | CAKI-1 renal; 10 µM unless noted 57.2% | CCRF-CEM leukemia; 10 µM unless noted 42.1% | MOLT-4 leukemia 33.9%
active: A498 renal; 10 µM unless noted -0.785%

CC/C(=C(\c1ccc(O)cc1)c1ccc(OCCN(C)C(=O)CCOCCNC(=O)c2ccc3c(c2)CN([C@@H]2CCC(=O)NC2=O)C3=O)cc1)c1ccccc1
inactive: SK-MEL-2 melanoma; 1 µM 103% | SK-MEL-2 melanoma; 10 µM 101% | EKVX NSCLC; 1 µM 100% | EKVX NSCLC; 10 µM 89.1% | SN12C renal; 1 µM 91.3% | SN12C renal; 10 µM 95.7% | UO-31 renal; 1 µM 91.9% | UO-31 renal; 10 µM 89.9% | TK-10 renal; 1 µM 99% | TK-10 renal; 10 µM 88.5% | ACHN renal; 1 µM 103% | ACHN renal; 10 µM 106% | CAKI-1 renal; 1 µM 101% | CAKI-1 renal; 10 µM 94.5% | A498 renal; 1 µM 93.3% | A498 renal; 10 µM 89.6% | CCRF-CEM leukemia; 1 µM 24.5% | CCRF-CEM leukemia; 10 µM 26.1%

Cc1cnc2ccc(Oc3ccccc3-c3ccccc3)nn12
inactive: SK-MEL-2 melanoma; 10 µM unless noted 108% | EKVX NSCLC; 10 µM unless noted 100% | SN12C renal; 10 µM unless noted 100% | UO-31 renal; 10 µM unless noted 90.1% | TK-10 renal; 10 µM unless noted 106% | ACHN renal; 10 µM unless noted 105% | CAKI-1 renal; 10 µM unless noted 94.5% | A498 renal; 10 µM unless noted 116% | CCRF-CEM leukemia; 10 µM unless noted 103% | MOLT-4 leukemia 107%

Nc1nnc(-c2cncc(Br)c2)c(-c2c[nH]c3ccc(Cl)cc23)n1
inactive: SK-MEL-2 melanoma; 10 µM unless noted 111% | EKVX NSCLC; 10 µM unless noted 78.4% | SN12C renal; 10 µM unless noted 83.2% | UO-31 renal; 10 µM unless noted 41.4% | TK-10 renal; 10 µM unless noted 111% | ACHN renal; 10 µM unless noted 66.1% | CAKI-1 renal; 10 µM unless noted 59.1% | A498 renal; 10 µM unless noted 112% | CCRF-CEM leukemia; 10 µM unless noted 52.9% | MOLT-4 leukemia 54.4%

CCCCCCCCc1ccc(C(=O)Nc2cccc(O)c2)cc1
active: CCRF-CEM leukemia; 10 µM unless noted 0.746%
inactive: SK-MEL-2 melanoma; 10 µM unless noted 83.8% | EKVX NSCLC; 10 µM unless noted 66.4% | SN12C renal; 10 µM unless noted 65.4% | UO-31 renal; 10 µM unless noted 34.4% | TK-10 renal; 10 µM unless noted 106% | ACHN renal; 10 µM unless noted 57.3% | CAKI-1 renal; 10 µM unless noted 77.8% | A498 renal; 10 µM unless noted 115% | MOLT-4 leukemia 35.5%

COc1ccc2[nH]c(O)c(N=Nc3nc(-c4ccc(Cl)cc4)cs3)c2c1
inactive: SK-MEL-2 melanoma; 10 µM unless noted 14% | CCRF-CEM leukemia; 10 µM unless noted 15.7%
active: EKVX NSCLC; 10 µM unless noted -3.25% | SN12C renal; 10 µM unless noted -69.2% | UO-31 renal; 10 µM unless noted -61.4% | TK-10 renal; 10 µM unless noted 7.57% | ACHN renal; 10 µM unless noted -79.1% | CAKI-1 renal; 10 µM unless noted -37.6% | A498 renal; 10 µM unless noted -89.7% | MOLT-4 leukemia -16.5%

CCOc1ccccc1[C@H]1C(C(=O)c2ccc(Cl)cc2)C2(N[C@@H]1c1ccccc1)C(=O)Nc1ccccc12 (stereo partly drawn)
active: SK-MEL-2 melanoma; 10 µM unless noted -46.5% | EKVX NSCLC; 10 µM unless noted 9% | SN12C renal; 10 µM unless noted -77.8% | UO-31 renal; 10 µM unless noted 8.77% | ACHN renal; 10 µM unless noted 2.68% | CAKI-1 renal; 10 µM unless noted 8.88% | A498 renal; 10 µM unless noted -2.33% | MOLT-4 leukemia -26.4%
inactive: TK-10 renal; 10 µM unless noted 36% | CCRF-CEM leukemia; 10 µM unless noted 12.1%

N#CC1=C(c2cccs2)Nc2c(c(-c3ccccc3)nn2-c2ccccc2)C12C(=O)Nc1ccc(Cl)cc12 (stereo not drawn)
inactive: SK-MEL-2 melanoma; 10 µM unless noted 22.8% | EKVX NSCLC; 10 µM unless noted 13.3% | SN12C renal; 10 µM unless noted 33.8% | UO-31 renal; 10 µM unless noted 12.7% | TK-10 renal; 10 µM unless noted 31.5% | ACHN renal; 10 µM unless noted 12.6% | CAKI-1 renal; 10 µM unless noted 23.3% | A498 renal; 10 µM unless noted 88.8% | CCRF-CEM leukemia; 10 µM unless noted 13.7% | MOLT-4 leukemia 19.3%

COc1ccc(NC(=O)Cn2c(/C=C/c3ccc([N+](=O)[O-])cc3)nc3ccccc3c2=O)cc1
inactive: SK-MEL-2 melanoma; 10 µM unless noted 78.9% | EKVX NSCLC; 10 µM unless noted 74.4% | SN12C renal; 10 µM unless noted 62.3% | UO-31 renal; 10 µM unless noted 22.9% | TK-10 renal; 10 µM unless noted 25.5% | ACHN renal; 10 µM unless noted 51.9% | CAKI-1 renal; 10 µM unless noted 63.2% | A498 renal; 10 µM unless noted 85.8% | CCRF-CEM leukemia; 10 µM unless noted 103% | MOLT-4 leukemia 114%

COc1ccc(-c2nc3ccccc3n2CC(=O)N=Nc2c(O)[nH]c3ccc(Br)cc23)cc1
inactive: SK-MEL-2 melanoma; 10 µM unless noted 85.4% | EKVX NSCLC; 10 µM unless noted 85% | SN12C renal; 10 µM unless noted 97% | UO-31 renal; 10 µM unless noted 66.7% | TK-10 renal; 10 µM unless noted 94.8% | ACHN renal; 10 µM unless noted 87.8% | CAKI-1 renal; 10 µM unless noted 74.9% | A498 renal; 10 µM unless noted 139% | CCRF-CEM leukemia; 10 µM unless noted 67.2% | MOLT-4 leukemia 37.2%
